Assay results taken from PubChem BioAssay (NCATS).
Inconclusive results are not listed. Calls of active or inactive are those of the source. Unless noted, calls follow the shape of the dose curve; as a rule, active = well fitted curve in the direction sought with a large enough effect; inconclusive = small, poorly fitted or top-dose-only effect, or another doubt; inactive = no such curve, though single readings can be large; an effect the other way counts as inactive or inconclusive.

Key:
[1] = biological target: M-phase phosphoprotein 8 (Homo sapiens) (UniProt Q99549); experiment: qHTS Validation Assay for Inhibitors for MPP8 Chromodomain Interactions with Methylated Histone Tails (AID 488949);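 also: 50 nM MPP8 with 50 nM peptide preformed then compounds added for 30 min; AlphaScreen signal from MPP8 chromodomain bound to biotinylated H3K9me3 peptide; top concentration of the series differs between compounds; % is scaled to controls: 0 for no effect and ±100 for the full control effect; nearly all actives have a fitted effect of over 55% in size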
Method in brief: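 Chemiluminescent proximity assay: histidine-tag capture via nickel acceptor beads, biotin peptide via streptavidin donor beads. Protein and peptide each at 50 nM, pH 7.4, with 30 min incubations at room temperature for complex formation, compound exposure and bead binding.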

[2] = biological target: Chromobox protein homolog 1 (Homo sapiens) (UniProt P83916); experiment: qHTS Validation Assay for Inhibitors of HP1-beta Chromodomain Interactions with Methylated Histone Tails (AID 488953);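 also: loss of AlphaScreen luminescence from HP1-beta binding biotinylated H3K9me3 peptide; series mostly up to about 110 µM; % is scaled to controls: 0 for no effect and ±100 for the full control effect; nearly all actives have a fitted effect of over 50% in size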
Method in brief: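 Compounds pinned into a preassembled complex of HP1-beta and trimethyl-K9 histone H3(1-18) biotin peptide (50 nM each; PBS pH 7.4, 0.01% Tween-20). After 30 min, bead-based AlphaScreen detection followed.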

[3] = biological target: Methanococcus maripaludis chaperonin (MmCpn) (UniProt Q6LX38); experiment: High-Throughput Screening for Modulators of Cytosolic Chaperonin Activity: MmCpn Primary Screen (AID 488978); also: 0% is about no effect
Method in brief: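 HTRF readout (320 nm excitation, 590/665 nm emission) of ADP generated by 50 nM MmCpn hydrolysing 30 uM ATP during 10 min at 37C; compound preincubated 5 min RT.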

[4] = biological target: D(1A) dopamine receptor (Homo sapiens) (UniProt P21728); experiment: HTS Assay for Allosteric Agonists of the Human D1 Dopamine Receptor: Primary Screen for Agonists (AID 488981); also: 0% is about no effect
Method in brief: (§1)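 Tetracycline-induced HEK293 Trex D1 cells with forced coupling to calcium, loaded with no-wash calcium dye; kinetic fluorescence read 180 s after compound addition for agonism, then a further 180 s after an EC20 dopamine challenge for potentiation.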

[5] = biological target: D(1A) dopamine receptor (Homo sapiens) (UniProt P21728); experiment: HTS Assay for Allosteric Agonists of the Human D1 Dopamine Receptor: Primary Screen for Potentiators (AID 488982); also: 0% is about no effect
Method in brief: as §1

[6] = biological target: D(1A) dopamine receptor (Homo sapiens) (UniProt P21728); experiment: HTS Assay for Allosteric Agonists of the Human D1 Dopamine Receptor: Primary Screen for Antagonists (AID 488983);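 also: calcium flux response to an EC80 dopamine challenge measured with no-wash dye; % is scaled to controls: 0 for no effect and ±100 for the full control effect; nearly all actives have a fitted effect of over 65% in size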
Method in brief: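 In this primary screen, compounds are applied to calcium-dye-loaded HEK293 T-REx cells with force-coupled D1 expression induced overnight at 30 C. An EC80 of dopamine follows the 180 s compound phase, and calcium is monitored for a further 180 s.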

[7] = biological target: ATPase family AAA domain-containing protein 5 (Homo sapiens) (UniProt Q96QE3); experiment: Validation screen for small molecules that inhibit ELG1-dependent DNA repair in human embryonic kidney (HEK293T) cells expressing luciferase-tagged ELG1 (AID 493107);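 also: cells co-treated with the DNA-damaging agent 5-fluorouridine alongside compound; series mostly up to about 46 µM; % is scaled to controls: 0 for no effect and ±100 for the full control effect; inhibitors lower the ELG1-luciferase luminescence signal; nearly all actives have a fitted effect of over 70% in size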
Method in brief: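 Compounds reducing 5-fluorouridine-driven ELG1-luciferase signal in HEK293T cells were scored; exposure lasted 16 hr at 37 °C with luminescence detected via ONE-Glo.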

[8] = Nrf2 qHTS screen for inhibitors: Validation (AID 493153; active = well fitted inhibition curve with a large enough effect in the main read-out, with a control signal flat, not every such curve was filed as active; also: potency is read from the fitted curve at half-maximal effect); conditions: Potency: luciferase luminescence; viability change: measured here: cytotoxicity max response
Method in brief: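 In this counterscreened reporter format, each well gives two signals: CellTiter-Fluor fluorescence for cytotoxicity and ARE-luciferase luminescence for Nrf2 function. A549 ARE_Fluc cells in 5% FBS OPTI-MEM were exposed to compound titrations for 18-24 h.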

[9] = qHTS for Inhibitors of Cell Surface uPA Generation: Validation Assay (AID 493164);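 also: RAW 264.7 macrophage cells exposed to compound for 18 h; 0% is about no effect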
Method in brief: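 Compounds are titrated over seven points (2.45 nM–38.3 uM final) onto pre-plated RAW 264.7 cells and incubated for 18 h. Retained intracellular ATP, measured with ATP-Lite, indicates blocked lethal factor entry.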

[10] = biological target: Peptidyl-prolyl cis-trans isomerase NIMA-interacting 1 (Homo sapiens) (UniProt Q13526); experiment: qHTS Validation Assay to Find Inhibitors of Pin1 (AID 504536; active = well fitted inhibition curve with a large enough effect in the polarisation, with a control signal flat, not every such curve was filed as active; the % refers to the polarisation;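 also: 0% = full Pin1 enzyme wells and -100% = no-enzyme wells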)
Method in brief: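 Fluorescence polarization competition: compounds (titration) displace HiFluor-488-labeled Pin1-1b peptide from Pin1 (0.3 uM final) in pH 7.5 HEPES buffer with DTT, 10 min at room temperature; %Activity normalized to no-enzyme wells, curves fitted.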

[11] = biological target: Phosphoglycerate kinase, glycosomal (Trypanosoma brucei brucei) (UniProt P07378); experiment: qHTS Validation Assay to Find Inhibitors of Phosphoglycerate Kinase (AID 504547);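 also: control wells lack PGK and mark full inhibition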
Method in brief: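 Compounds are pinned into the substrate/PGK mixture, and GAPDH (100nM final) is added to start the reaction by producing 1,3-BPG. After 60 minutes at room temperature, Kinase-Glo Plus is added and luminescence is measured 10 minutes later.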

[12] = biological target: phosphoglycerate mutase (Leishmania major) (UniProt Q4Q090); experiment: qHTS Validation Assay to Find Inhibitors of Phosphoglycerate Mutase (AID 504548); also: series mostly up to about 58 µM; % is scaled to controls: 0 for no effect and ±100 for the full control effect
Method in brief: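 Lm PGAM 1.25nM final; 100 mM TEA pH 7.6, 5 mM MgCl2, 0.01% Tween-20; 45 min RT; Kinase-GloPlus, 10 min; end-point luminescence. Enzyme-free wells as negative controls.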

[13] = biological target: Ubiquitin carboxyl-terminal hydrolase 1 (Homo sapiens) (UniProt O94782); experiment: Inhibitors of USP1/UAF1: Pilot qHTS (AID 504865);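 also: rhodamine fluorescence freed from ubiquitin-rhodamine substrate followed over time; top concentration of the series differs between compounds; % is scaled to controls: 0 for no effect and ±100 for the full control effect; nearly all actives have a fitted effect of over 35% in size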
Method in brief: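 Enzyme-free wells gave the negative control, while test wells held 1nM USP1/UAF1 preincubated with compound for 15 min at room temperature. Ub-Rho at 150nM final started the reaction, and fluorescence at 480/540 nm was recorded kinetically.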

[14] = biological target: ATP-dependent 6-phosphofructokinase (Trypanosoma brucei brucei) (UniProt O15648); experiment: qHTS Assay to Find Inhibitors of T. brucei phosphofructokinase: hit validation (AID 492961);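 also: luminescence reports ADP formed as PFK phosphorylates fructose-6-phosphate with ATP; series mostly up to about 51 µM; % is scaled to controls: 0 for no effect and ±100 for the full control effect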
Method in brief: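 Compounds titrated; %activity normalized to 0x and 1x enzyme controls, curve-fitted. Readout: ADP-Glo luminescence after 45 min room-temperature reaction of 1.25 nM PFK, 0.1 mM ATP, 0.5 mM F6P, pH 8.0.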

[15] = biological target: Transient receptor potential cation channel subfamily V member 1 (Homo sapiens) (UniProt Q8NER1); experiment: HTS Assay for Compounds that Act as Enhancers of the Vanilloid Receptor 1 (AID 488979); also: 0% is about no effect
Method in brief: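 TRPV1 cells loaded with Fluo-8 calcium dye; compound added and Ca2+ signal (ex 480/em 520 nm) followed 3 min, then capsaicin at EC20 added and read 2 more min to detect enhancement.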

[16] = biological target: Thyrotropin receptor (Homo sapiens) (UniProt P16473); experiment: qHTS Assay for Antagonists of the Thyroid Stimulating Hormone Receptor (AID 488980); also: series mostly up to about 58 µM; 0% is about no effect
Method in brief: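 Inhibition of TSH-stimulated cAMP accumulation was quantified by homogeneous time-resolved FRET in TSHR-transfected HEK293 cells. Agonist: TSH, 4 nM final (EC80).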

[17] = biological target: Thyrotropin-releasing hormone receptor (Homo sapiens) (UniProt P34981); experiment: qHTS for Small Molecule Agonists and Allosteric Enhancers of Human TRH Receptor: Validation Screen for Agonists (AID 493127;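 active = calcium activation more than 3 SD above the typical response in the agonist read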;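 also: intracellular calcium rise by fluo-8 fluorescence before TRH EC20 addition; 0% is about no effect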); conditions: TRH receptor agonist cell assay; at 2 µM; stronger effect = higher value
Method in brief: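 Kinetic fluorescence assay of agonist-induced calcium release: overnight-plated TRHR cells, room-temperature fluo-8 loading, baseline then compound addition with per-second reads.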

[18] = biological target: Galactokinase (Homo sapiens) (UniProt P51570); experiment: qHTS Validation Assay for Inhibitors of Human Galactokinase (GALK) (AID 493189); also: 0% is about no effect
Method in brief: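 Enzyme activity is inferred from ATP consumption: human GALK phosphorylates galactose (100 uM) using 35 uM ATP for 1 h at room temperature, and luciferase-based Kinase-Glo Plus reports unconsumed ATP.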

[19] = Validation screen for small molecules that induce DNA re-replication in SW480 colon adenocarcinoma cells (AID 504364); also: 0% is about no effect
Method in brief: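 Hoechst-stained SW480 nuclei, imaged at 405 nm excitation after 48 hr compound exposure, were counted for elevated DNA content as the re-replication signal.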

[20] = biological target: Tyrosyl-DNA phosphodiesterase 1 (Homo sapiens) (UniProt Q9NUW8); experiment: Confirmation Assay for Inhibitors of Tyrosyl-DNA Phosphodiesterase (TDP1) (AID 489007); conditions: recombinant human TDP1 enzymatic activity, dose-response; also: potency is read from the fitted curve at half-maximal effect; nearly all actives have a fitted effect of over 40% in size
Method in brief: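 Loss of AlphaScreen signal reports Tdp1 cleavage of a dual-labelled DNA substrate. Conditions: 1 nM E. coli-derived enzyme, 15 nM substrate, 15 min compound preincubation, 5 min reaction, 10 min bead incubation, all at room temperature.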

Sequence of Phosphoglycerate kinase, glycosomal (Trypanosoma brucei brucei) (P07378 whole entry, looked up): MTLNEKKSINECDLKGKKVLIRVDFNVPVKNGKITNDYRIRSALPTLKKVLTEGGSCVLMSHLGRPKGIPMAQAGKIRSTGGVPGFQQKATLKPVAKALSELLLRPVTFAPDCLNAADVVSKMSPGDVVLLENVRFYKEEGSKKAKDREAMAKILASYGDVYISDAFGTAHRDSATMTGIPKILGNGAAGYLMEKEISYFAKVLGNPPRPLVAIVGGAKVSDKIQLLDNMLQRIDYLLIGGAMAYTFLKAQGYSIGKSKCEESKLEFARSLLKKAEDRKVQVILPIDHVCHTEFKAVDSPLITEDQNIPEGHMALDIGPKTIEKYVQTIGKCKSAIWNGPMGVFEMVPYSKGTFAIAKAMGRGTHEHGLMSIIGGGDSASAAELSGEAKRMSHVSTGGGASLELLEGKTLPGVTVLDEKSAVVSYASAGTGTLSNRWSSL
Sequence of Peptidyl-prolyl cis-trans isomerase NIMA-interacting 1 (Homo sapiens) (Q13526 whole entry, looked up): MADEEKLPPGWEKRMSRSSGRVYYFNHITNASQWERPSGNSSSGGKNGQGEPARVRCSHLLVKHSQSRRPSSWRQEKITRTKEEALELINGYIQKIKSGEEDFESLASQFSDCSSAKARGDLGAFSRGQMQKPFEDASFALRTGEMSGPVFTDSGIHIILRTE
Sequence of Chromobox protein homolog 1 (Homo sapiens) (P83916 whole entry, looked up): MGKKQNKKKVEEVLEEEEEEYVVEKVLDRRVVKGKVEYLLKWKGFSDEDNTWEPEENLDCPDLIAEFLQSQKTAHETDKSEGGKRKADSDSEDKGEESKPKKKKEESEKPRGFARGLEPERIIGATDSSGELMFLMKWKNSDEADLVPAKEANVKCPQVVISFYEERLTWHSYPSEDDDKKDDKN
Sequence of Thyrotropin receptor (Homo sapiens) (P16473 whole entry, looked up): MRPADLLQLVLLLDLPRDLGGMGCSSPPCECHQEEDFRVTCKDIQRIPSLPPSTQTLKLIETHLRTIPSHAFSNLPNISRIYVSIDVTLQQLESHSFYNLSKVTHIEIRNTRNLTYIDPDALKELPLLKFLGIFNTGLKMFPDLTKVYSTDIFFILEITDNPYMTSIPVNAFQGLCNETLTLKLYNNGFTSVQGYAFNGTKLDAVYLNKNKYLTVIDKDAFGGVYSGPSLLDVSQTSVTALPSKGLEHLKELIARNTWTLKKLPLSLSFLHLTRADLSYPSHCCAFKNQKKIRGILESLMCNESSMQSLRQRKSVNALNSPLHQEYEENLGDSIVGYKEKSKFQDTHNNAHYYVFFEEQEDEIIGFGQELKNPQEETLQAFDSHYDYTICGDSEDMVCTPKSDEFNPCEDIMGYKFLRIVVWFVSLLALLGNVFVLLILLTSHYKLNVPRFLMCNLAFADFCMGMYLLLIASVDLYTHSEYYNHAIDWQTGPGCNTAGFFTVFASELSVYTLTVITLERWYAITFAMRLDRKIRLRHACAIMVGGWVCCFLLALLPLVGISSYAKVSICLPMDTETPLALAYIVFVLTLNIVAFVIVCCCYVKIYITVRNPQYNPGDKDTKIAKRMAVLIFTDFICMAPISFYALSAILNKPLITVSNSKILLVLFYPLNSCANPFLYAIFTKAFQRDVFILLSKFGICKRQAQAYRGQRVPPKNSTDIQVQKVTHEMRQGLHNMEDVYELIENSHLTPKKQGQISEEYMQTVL
Sequence of phosphoglycerate mutase (Leishmania major) (Q4Q090 1-553): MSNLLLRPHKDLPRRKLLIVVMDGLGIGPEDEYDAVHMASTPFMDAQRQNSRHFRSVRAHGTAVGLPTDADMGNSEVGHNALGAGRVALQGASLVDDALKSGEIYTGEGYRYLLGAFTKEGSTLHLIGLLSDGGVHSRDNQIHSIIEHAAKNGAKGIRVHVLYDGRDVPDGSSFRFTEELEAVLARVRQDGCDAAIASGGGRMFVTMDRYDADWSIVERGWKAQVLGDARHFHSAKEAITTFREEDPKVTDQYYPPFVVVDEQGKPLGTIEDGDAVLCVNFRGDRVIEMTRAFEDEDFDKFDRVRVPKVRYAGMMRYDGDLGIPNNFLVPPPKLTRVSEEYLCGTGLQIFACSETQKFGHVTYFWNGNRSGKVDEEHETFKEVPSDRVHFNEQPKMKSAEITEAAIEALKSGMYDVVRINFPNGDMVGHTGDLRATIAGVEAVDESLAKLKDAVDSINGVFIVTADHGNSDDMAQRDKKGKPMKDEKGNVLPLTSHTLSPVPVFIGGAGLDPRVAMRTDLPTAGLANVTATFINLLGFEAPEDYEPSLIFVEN
Sequence of M-phase phosphoprotein 8 (Homo sapiens) (Q99549 whole entry, looked up): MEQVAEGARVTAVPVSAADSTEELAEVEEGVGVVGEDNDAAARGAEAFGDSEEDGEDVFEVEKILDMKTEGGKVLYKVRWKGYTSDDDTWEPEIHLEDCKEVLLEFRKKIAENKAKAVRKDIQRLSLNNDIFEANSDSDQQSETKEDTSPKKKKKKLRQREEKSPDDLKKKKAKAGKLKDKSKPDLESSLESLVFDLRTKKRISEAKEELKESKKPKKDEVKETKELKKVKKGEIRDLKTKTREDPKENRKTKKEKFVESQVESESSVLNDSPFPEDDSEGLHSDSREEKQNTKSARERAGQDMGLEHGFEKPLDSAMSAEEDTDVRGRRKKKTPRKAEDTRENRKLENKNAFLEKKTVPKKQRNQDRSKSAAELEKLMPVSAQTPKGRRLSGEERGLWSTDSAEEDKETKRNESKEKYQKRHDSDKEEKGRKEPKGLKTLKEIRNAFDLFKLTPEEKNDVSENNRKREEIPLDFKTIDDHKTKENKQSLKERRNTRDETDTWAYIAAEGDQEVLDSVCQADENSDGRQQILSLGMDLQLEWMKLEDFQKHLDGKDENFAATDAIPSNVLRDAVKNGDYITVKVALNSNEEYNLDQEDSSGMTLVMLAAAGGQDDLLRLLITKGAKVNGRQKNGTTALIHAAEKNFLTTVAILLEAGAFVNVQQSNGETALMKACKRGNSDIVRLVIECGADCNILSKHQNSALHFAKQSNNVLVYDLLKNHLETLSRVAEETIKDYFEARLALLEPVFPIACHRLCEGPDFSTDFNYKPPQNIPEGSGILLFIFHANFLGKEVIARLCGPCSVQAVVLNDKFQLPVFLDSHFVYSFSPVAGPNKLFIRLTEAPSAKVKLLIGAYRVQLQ
Sequence of ATP-dependent 6-phosphofructokinase (Trypanosoma brucei brucei) (O15648 whole entry, looked up): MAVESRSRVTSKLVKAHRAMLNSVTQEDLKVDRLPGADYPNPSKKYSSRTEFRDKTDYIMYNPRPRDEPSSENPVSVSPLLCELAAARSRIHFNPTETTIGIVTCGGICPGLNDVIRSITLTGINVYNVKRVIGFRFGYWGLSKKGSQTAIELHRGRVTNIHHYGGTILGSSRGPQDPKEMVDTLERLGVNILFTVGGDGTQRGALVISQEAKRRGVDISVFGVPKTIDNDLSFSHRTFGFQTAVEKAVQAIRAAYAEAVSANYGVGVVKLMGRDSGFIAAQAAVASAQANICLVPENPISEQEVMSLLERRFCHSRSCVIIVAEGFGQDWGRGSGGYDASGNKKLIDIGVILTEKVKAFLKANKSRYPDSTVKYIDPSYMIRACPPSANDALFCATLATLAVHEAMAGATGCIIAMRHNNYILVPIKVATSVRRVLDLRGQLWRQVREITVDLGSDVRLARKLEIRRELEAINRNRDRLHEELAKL
Sequence of Methanococcus maripaludis chaperonin (MmCpn) (Q6LX38 1-543): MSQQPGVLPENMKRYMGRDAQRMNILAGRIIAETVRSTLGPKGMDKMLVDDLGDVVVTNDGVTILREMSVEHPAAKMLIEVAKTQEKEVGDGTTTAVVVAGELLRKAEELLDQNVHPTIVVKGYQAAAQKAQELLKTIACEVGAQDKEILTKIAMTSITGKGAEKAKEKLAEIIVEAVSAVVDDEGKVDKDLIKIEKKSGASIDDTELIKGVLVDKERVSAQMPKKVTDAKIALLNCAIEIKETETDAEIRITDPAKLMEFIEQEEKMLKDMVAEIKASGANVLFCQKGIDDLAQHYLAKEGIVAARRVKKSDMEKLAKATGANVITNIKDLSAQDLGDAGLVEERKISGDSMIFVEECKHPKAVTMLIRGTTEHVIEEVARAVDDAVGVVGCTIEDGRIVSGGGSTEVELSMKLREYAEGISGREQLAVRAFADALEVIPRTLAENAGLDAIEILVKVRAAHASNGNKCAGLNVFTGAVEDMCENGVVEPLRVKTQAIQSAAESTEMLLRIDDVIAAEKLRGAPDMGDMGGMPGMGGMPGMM
Sequence of Transient receptor potential cation channel subfamily V member 1 (Homo sapiens) (Q8NER1 whole entry, looked up): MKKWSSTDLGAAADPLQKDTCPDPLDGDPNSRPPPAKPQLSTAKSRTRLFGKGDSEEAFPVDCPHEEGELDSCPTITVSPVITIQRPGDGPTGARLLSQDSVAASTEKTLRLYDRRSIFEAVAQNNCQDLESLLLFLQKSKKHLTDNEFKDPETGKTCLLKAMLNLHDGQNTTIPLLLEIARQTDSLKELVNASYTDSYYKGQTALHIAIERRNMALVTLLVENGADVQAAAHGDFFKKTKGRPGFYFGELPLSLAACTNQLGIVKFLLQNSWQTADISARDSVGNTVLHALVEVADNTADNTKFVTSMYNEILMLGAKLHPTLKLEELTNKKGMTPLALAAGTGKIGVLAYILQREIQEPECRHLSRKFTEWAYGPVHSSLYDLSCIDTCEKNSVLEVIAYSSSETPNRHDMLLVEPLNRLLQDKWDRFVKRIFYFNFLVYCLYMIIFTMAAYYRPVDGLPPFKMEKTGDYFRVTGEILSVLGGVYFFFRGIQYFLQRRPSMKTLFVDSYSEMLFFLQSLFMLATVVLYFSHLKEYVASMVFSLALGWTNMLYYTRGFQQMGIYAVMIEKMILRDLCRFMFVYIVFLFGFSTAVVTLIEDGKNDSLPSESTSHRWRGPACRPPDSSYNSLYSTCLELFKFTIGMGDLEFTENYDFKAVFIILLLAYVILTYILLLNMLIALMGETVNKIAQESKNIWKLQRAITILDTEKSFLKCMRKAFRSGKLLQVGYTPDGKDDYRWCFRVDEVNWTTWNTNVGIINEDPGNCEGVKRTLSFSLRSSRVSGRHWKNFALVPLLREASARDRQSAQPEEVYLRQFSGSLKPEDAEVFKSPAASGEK

CCN(CC)CCn1c(=O)c(Cc2ccc(OC)cc2)nc2ccccc21
inactive: Potency [1] | Potency [2] | outcome [3] | outcome [4] | outcome [5] | outcome [6] | Potency [7] | Potency [8] | outcome [9] | outcome [10] | Potency [11] | outcome [12] | Potency [13]
-5.84%: viability change [8]

NC(=O)N1c2ccccc2CC(=O)c2ccccc21
inactive: Potency [14]

CC1CC2C3CCC4=CC(=O)C=C[C@]4(C)[C@@]3(F)[C@@H](O)C[C@]2(C)[C@@]1(O)C(=O)CO (some centres not stated)
-3.14%: viability change [8]
inactive: Potency [1] | Potency [2] | outcome [3] | outcome [4] | outcome [5] | outcome [6] | Potency [7] | outcome [9] | outcome [10] | Potency [11] | outcome [12] | Potency [13]
active: Potency [8] 13 nM

O=C(O)CCn1c2c(c3ccccc31)C[C@H](NS(=O)(=O)c1ccc(F)cc1)CC2
inactive: Potency [14]

CCCCS(=N)(=O)CCC(N)C(=O)O (configuration not stated)
4.08%: viability change [8]
inactive: Potency [1] | Potency [2] | outcome [3] | outcome [15] | outcome [16] | outcome [4] | outcome [5] | outcome [6] | Potency [7] | activation [17] -2.38% | Potency [8] | outcome [9] | outcome [18] | outcome [19] | outcome [10] | Potency [11] | outcome [12] | Potency [13]

O=C(O)c1cn(C2CC2)c2cc(N3CCNCC3)c(F)cc2c1=O
inactive: Potency [14]

CCC(C)(C)c1ccc(CC(C)CN2C[C@@H](C)O[C@@H](C)C2)cc1 (some centres not stated)
inactive: Potency [14]

O=c1oc2c(O)c(O)cc3c(=O)oc4c(O)c(O)cc1c4c23
active: Potency [20] 4 nM

C1CCC(C(CC2CCCCN2)C2CCCCC2)CC1 (configuration not stated)
inactive: Potency [14]

NCCCC(O)(P(=O)(O)O)P(=O)(O)O
inactive: Potency [14]

COc1ccc(C(=O)CC(=O)c2ccc(C(C)(C)C)cc2)cc1
inactive: Potency [13]
active: Potency [20] 25100 nM

CC(=O)[C@H]1CC[C@H]2[C@@H]3CCC4=CC(=O)CC[C@]4(C)[C@H]3CC[C@]12C
inactive: Potency [1] | Potency [2] | outcome [3] | outcome [15] | outcome [16] | outcome [4] | outcome [5] | outcome [9] | outcome [18] | outcome [19] | outcome [10] | Potency [11] | outcome [12]

COc1cccc(N(C)C(=S)Oc2ccc3c(c2)CCCC3)n1
inactive: Potency [14]

CCN(CC)CC#CCOC(=O)C(O)(c1ccccc1)C1CCCCC1 (configuration not stated)
-11.3%: viability change [8]
inactive: Potency [1] | Potency [2] | outcome [3] | outcome [15] | outcome [16] | outcome [4] | outcome [6] | Potency [7] | activation [17] -7.56% | Potency [8] | outcome [9] | outcome [19] | outcome [10] | Potency [11] | outcome [12] | Potency [13]
